EZH2 inh: EZH2/PRC2 methyltransferase inhibitors, primary screen, biochemical, DELFIA time-resolved fluorescence, single point. PRC2 H3K27 methylation, DELFIA TRF, 1 h. inhibition, % at 12.5 µM. hit rate 0.35% among 57,000. AID 651548, 2012;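 active = mean inhibition of replicates at least 50% and every single replicate also reaching 50%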;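 also: dimethyl H3K27 on biotinylated H3 21-44 peptide detected by antibody; plate controls were median neutral control wells for no effect and median positive control wells for full effect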
Target sequence (Q15910 whole entry, looked up): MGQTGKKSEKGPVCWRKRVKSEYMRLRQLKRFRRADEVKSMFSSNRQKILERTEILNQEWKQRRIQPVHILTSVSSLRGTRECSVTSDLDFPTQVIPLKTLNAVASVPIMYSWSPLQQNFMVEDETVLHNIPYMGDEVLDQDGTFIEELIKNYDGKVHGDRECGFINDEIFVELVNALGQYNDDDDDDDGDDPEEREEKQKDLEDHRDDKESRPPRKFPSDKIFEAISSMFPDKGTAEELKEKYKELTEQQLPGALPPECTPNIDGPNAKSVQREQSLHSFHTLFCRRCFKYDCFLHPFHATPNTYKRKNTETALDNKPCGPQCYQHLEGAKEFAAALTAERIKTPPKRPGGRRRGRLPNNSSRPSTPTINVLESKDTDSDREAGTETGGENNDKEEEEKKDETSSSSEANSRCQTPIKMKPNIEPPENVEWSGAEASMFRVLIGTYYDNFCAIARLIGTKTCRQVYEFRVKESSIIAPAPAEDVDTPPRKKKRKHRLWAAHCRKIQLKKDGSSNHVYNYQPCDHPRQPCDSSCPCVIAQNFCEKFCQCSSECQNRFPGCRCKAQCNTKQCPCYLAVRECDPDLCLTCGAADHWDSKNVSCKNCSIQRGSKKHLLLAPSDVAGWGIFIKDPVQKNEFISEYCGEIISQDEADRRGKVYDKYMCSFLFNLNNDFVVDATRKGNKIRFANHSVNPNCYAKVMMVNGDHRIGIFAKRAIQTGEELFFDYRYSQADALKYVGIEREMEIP
* marks the source's active call; other numbers are inactive results. Only a selection was taken, and hits are over-represented in it overall.

SMILES | EZH2 inh
CC1(C)C=C(c2ccc(C3=CC(C)(C)NC(C)(C)C3)s2)CC(C)(C)N1 | -8.4
COC(=O)c1ccccc1NC(=O)CCSc1ccc(C)cc1 | 54.3*
COc1ccc(C)cc1NC(=O)CN(c1ccc(Cl)cc1)S(C)(=O)=O | 2.1
O=C(CSc1nc2ccccc2c(=O)[nH]1)Nc1ccc(F)c(Cl)c1 | 31.4
Cc1ccc(-n2c3c(cc(C(=O)NCCCN4CCOCC4)c2=O)C(=O)CCC3)cc1 | 0.7
Cc1cc(C)nc(NS(=O)(=O)c2ccc(N)cc2)n1 | 8.2
O=C(CSc1n[nH]c(-c2ccc(Cl)cc2Cl)n1)Nc1cccc(C(F)(F)F)c1 | 29.1
COc1ccc(Cl)cc1Nc1nc(N)nc(-c2cc3ccccc3o2)n1 | -18.6
Cc1cc(C)nc(NS(=O)(=O)c2ccc(NC(=O)c3ccc(C(=O)c4ccccc4)cc3)cc2)n1 | 7.4
COc1ccc([Si](C)(C)[C@@H]2[C@@H](CCO)O[C@]3(C(=O)N(Cc4ccc(NC(C)=O)cc4)c4ccccc43)[C@H]2C)cc1 | 20.4
O=C(CSc1nc(-c2ccccc2)cc(=O)[nH]1)Nc1ccc(Cl)cc1 | 19.8
Cc1c(Br)c([N+](=O)[O-])nn1C(C)C(=O)Nc1ccccc1C(F)(F)F (configuration not stated) | -10.3
CCN(CC)c1ccc(/C=N/NC(=O)c2ccc(C(=O)NO)cc2)c(O)c1 | -1.3
Cc1nc(CSc2ncnc3sc(C)c(C)c23)cs1 | 3.4
COc1cc(/C=C/C(=O)CC(=O)/C=C/c2ccc(O)c(OC)c2)ccc1O | 10.5
COc1ccc([Si](C)(C)[C@H]2[C@H](CCn3cc([C@H](O)c4ccccc4)nn3)O[C@@]3(C(=O)N(C)c4c(Br)cc(C)cc43)[C@@H]2C)cc1 | 16.9
O=C(CSc1nc2c(c(C(F)(F)F)n1)CCCC2)Nc1ccccc1 | 6.0
CC(=O)Oc1ccc(C(=O)Nc2ccc(S(=O)(=O)Nc3nccs3)cc2)cc1 | -4.8
CCn1c(SCC(=O)Nc2ccc(F)c(Cl)c2)nnc1-c1cccc(C)c1 | 1.3
Oc1ccc(/C=C/c2cc(O)cc(O)c2)cc1 | -7.7
O=C1c2ccccc2C(=O)N1CCSc1nnnn1-c1ccccc1 | -3.1
Cc1ccc([N+](=O)[O-])cc1NC(=O)CSc1nnc(-c2ccncc2)n1-c1ccccc1 | 5.1
COc1ccc([Si](C)(C)[C@@H]2[C@@H](CCO)O[C@]3(C(=O)N(c4ccccc4)c4ccccc43)[C@H]2C)cc1 | 50.7*
COc1cc(O)c(C(=O)/C=C/c2ccc(OC)c(OC)c2)c(OC)c1 | 8.6
O=C(/C=C/c1ccc(O)cc1)O[C@@H]1CC(O)(C(=O)O)C[C@@H](OC(=O)/C=C/c2ccc(O)cc2)C1O (some centres not stated) | 76.3*
SMILES | EZH2 inh
COC(=O)c1ccccc1NC(=O)CNC(=O)c1ccccc1 | -6.9
O=C(CSc1n[nH]c(-c2ccc(Cl)cc2Cl)n1)Nc1cc(C(F)(F)F)ccc1Cl | 9.3
COc1cc(NC(=O)CCn2cnc3ccccc3c2=O)c(OC)cc1Cl | 5.9
Cn1c(=O)c2c(ncn2CC(=O)Nc2ccncc2)n(C)c1=O | 1.6
CC(=O)CCC1C2C(O)C(C(C)C)C(OC(=O)/C=C/c3ccccc3)CC12C (configuration not stated) | -25.7
COC(=O)c1ccc(NC(=O)CCC(=O)c2ccc(C)cc2C)cc1 | 10.3
O=[N+]([O-])c1ccccc1OCCCCSc1ncccn1 | 5.3
COc1cc(/C=C/C(=O)O[C@@H]2C[C@@](O)(C(=O)O)C[C@@H](O)[C@@H]2O)ccc1O | 89.8*
Cc1cccc(OCC(=O)Nc2cccc(C(=O)Nc3ccccc3C(=O)O)c2)c1 | 42.3
CC(=O)c1ccc(NC(=O)c2ccc(CSc3ccccn3)cc2)cc1 | 2.0
Cc1ccc(OCC(=O)Nc2ncccn2)c(C)c1 | 4.7
O=c1cc(-c2ccc(O)cc2)oc2c(C3OC(CO)C(O)C(O)C3O)c(O)c(C3OCC(O)C(O)C3O)c(O)c12 (configuration not stated) | 99.4*
Clc1ccc(OCCCCSc2ncccn2)cc1 | 28.3
Cc1nn(Cc2ccccc2Cl)c(C)c1NC(=O)C1CC(c2ccc(Cl)cc2)=NO1 (configuration not stated) | 1.1
C=CCOc1ccccc1/C=N/NC(=O)c1ccccn1 | 14.1
CCOC(=O)Cc1cc(C(=O)c2ccc(OC)cc2)sc1-c1ccc(OC)cc1 | 49.9
Cc1ccc(C2SCC(C(=O)O)N2C(=O)c2cccc(Cl)c2)cc1 (configuration not stated) | 3.3
Cc1ccc(/C=C/c2ccc(=O)n(Cc3ccccc3Cl)n2)cc1 | 70.1*
COc1cc(-c2oc3cc(O)cc(O)c3c(=O)c2O[C@@H]2O[C@H](CO)[C@@H](O)[C@H](O)[C@H]2O)ccc1O[C@@H]1O[C@H](CO)[C@@H](O)[C@H](O)[C@H]1O | -8.9
O=C(NO)c1ccc(C(=O)N/N=C/c2ccccc2C(=O)O)cc1 | 5.0
CS(=O)(=O)N(CC(=O)Nc1ccccc1Sc1ccccc1)c1ccc(Cl)c(Cl)c1 | 24.6
COc1ccc([Si](C)(C)[C@@H]2[C@@H](CCO)O[C@]3(C(=O)N(C)c4c(Br)cc(C)cc43)[C@H]2C)cc1 | 51.6*
O=c1c(-c2ccc(O)cc2)coc2cc(O)cc(O)c12 | 13.1
CCCCc1ccc(-c2csc(NC(=O)c3ccccc3[N+](=O)[O-])c2C(N)=O)cc1 | 12.7
Cc1cccc(NC(=O)CSc2nnc(-c3ccco3)n2-c2ccccc2)c1C | 8.1
SMILES | EZH2 inh
O=C(NO)c1ccc(C(=O)N/N=C/c2ccc(O)c(O)c2O)cc1 | 89.1*
O=C(N/N=C/c1cc(Br)cc(Br)c1O)c1ccccn1 | -48.9
CC1(CCOC2OC(CO)C(O)C(O)C2O)CCC2C(=CCC3C(C)(C(=O)O)CCCC23C)C1 (configuration not stated) | 12.8
OCC1CCCN1CC1CC1 (configuration not stated) | -2.2
CC(C)C1CCC2(C)CCC(O)C(C)(O)C2C1OC(=O)/C=C/c1ccccc1 (configuration not stated) | 4.7
O=C(NCSCc1cccc(C(F)(F)F)c1)Nc1ccc(F)c(Cl)c1 | 56.2*
O=C(CCCCC(=O)N/N=C/c1cccc(O)c1O)NO | 3.5
Cc1ccc(=O)n(-c2ccccc2)c1 | -6.4
COc1ccc([Si](C)(C)[C@@H]2[C@@H](CCO)O[C@]3(C(=O)N(C)c4ccccc43)[C@H]2C)cc1 | 12.3
C[C@@H]1CN([C@H](C)CO)C(=O)c2cc(C#Cc3ccncc3)cnc2O[C@H]1CN(C)CC1CCOCC1 | 99.7*
CCOc1ccccc1C(=O)Nc1ccc(S(=O)(=O)Nc2nc(C)cc(C)n2)cc1 | -4.3
O=C(CSc1n[nH]c(-c2ccc(Cl)cc2Cl)n1)Nc1ccc(I)cc1 | 58.4*
Cc1ccc(C(=O)CSc2ncnc3sc4c(c23)CCC4)cc1C | -9.4
O=C(CCOc1ccccc1)Nc1nc2c(ccc3ccccc32)s1 | 16.4
COc1ccc(NC(=O)CSc2nc3ccccc3c(=O)[nH]2)cc1Cl | -5.6
CC(C(=O)Nc1cccc(C(F)(F)F)c1)N(c1ccc(Cl)cc1)S(C)(=O)=O (configuration not stated) | -5.3
O=C(OCc1ccccc1O[C@@H]1O[C@H](CO)[C@@H](O)[C@H](O)[C@H]1O)c1c(O)cccc1O[C@@H]1O[C@H](CO)[C@@H](O)[C@H](O)[C@H]1O | 2.0

From PubChem BioAssay
